# Laboratory results taken from ChEMBL document CHEMBL2218924, “A broad activity screen in support of a chemogenomic map for kinase signalling research and drug discovery” (Biochem J, 2013).
# Legend:
# [1] = biological target: Tyrosine-protein kinase SYK (Homo sapiens) (UniProt P43405); details: at 10 µM
# [2] = biological target: T1, Mitogen-activated protein kinase kinase kinase 7 (Homo sapiens) (UniProt O43318); details: at 1 µM
# T1 sequence (whole entry): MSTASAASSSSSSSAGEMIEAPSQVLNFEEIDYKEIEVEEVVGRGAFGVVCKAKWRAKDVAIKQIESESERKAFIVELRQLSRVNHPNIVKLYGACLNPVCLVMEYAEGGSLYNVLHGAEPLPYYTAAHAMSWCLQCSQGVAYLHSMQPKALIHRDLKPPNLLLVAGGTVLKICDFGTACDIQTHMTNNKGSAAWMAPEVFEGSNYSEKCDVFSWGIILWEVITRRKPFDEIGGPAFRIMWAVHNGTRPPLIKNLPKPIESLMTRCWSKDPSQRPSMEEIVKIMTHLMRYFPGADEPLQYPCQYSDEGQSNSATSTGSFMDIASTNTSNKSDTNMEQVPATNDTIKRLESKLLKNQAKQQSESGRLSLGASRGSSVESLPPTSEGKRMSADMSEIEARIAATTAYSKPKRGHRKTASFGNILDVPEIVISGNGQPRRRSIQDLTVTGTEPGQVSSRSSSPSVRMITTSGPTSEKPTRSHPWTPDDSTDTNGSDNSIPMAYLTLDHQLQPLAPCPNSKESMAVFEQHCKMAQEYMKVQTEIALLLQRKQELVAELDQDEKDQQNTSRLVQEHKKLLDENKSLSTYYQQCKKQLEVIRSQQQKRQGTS
# [3] = biological target: T1, Mitogen-activated protein kinase kinase kinase 7 (Homo sapiens); details: at 10 µM
# [4] = biological target: T2, Serine/threonine-protein kinase TAO1 (Homo sapiens) (UniProt Q7L7X3); details: at 10 µM
# T2 sequence (whole entry): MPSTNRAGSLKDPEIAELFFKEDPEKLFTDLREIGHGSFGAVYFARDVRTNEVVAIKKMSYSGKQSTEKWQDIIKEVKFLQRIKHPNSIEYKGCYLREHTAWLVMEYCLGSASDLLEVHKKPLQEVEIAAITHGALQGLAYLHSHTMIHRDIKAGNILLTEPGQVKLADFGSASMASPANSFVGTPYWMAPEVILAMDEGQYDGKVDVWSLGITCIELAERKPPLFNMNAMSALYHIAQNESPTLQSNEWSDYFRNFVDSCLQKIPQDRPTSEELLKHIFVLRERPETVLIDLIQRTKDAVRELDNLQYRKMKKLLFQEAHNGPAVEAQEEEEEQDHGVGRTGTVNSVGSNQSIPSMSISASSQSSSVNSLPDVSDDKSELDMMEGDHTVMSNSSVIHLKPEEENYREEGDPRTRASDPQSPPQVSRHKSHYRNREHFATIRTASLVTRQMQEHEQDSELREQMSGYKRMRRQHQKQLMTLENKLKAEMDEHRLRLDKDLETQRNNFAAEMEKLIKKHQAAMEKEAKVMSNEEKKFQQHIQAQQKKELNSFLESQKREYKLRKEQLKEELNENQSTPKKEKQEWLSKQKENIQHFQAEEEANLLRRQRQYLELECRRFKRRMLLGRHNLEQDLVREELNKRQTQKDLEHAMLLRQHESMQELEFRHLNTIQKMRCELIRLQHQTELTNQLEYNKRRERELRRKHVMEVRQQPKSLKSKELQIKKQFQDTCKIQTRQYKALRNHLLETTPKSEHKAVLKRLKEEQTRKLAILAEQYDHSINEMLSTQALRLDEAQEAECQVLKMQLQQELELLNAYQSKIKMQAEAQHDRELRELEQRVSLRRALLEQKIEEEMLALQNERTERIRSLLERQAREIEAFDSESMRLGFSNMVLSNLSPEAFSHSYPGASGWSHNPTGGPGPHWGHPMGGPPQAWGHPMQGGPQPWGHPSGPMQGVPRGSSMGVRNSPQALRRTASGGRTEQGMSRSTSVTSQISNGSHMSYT
# [5] = biological target: T3, Serine/threonine-protein kinase TAO3 (Homo sapiens) (UniProt Q9H2K8); details: at 10 µM
# T3 sequence (whole entry): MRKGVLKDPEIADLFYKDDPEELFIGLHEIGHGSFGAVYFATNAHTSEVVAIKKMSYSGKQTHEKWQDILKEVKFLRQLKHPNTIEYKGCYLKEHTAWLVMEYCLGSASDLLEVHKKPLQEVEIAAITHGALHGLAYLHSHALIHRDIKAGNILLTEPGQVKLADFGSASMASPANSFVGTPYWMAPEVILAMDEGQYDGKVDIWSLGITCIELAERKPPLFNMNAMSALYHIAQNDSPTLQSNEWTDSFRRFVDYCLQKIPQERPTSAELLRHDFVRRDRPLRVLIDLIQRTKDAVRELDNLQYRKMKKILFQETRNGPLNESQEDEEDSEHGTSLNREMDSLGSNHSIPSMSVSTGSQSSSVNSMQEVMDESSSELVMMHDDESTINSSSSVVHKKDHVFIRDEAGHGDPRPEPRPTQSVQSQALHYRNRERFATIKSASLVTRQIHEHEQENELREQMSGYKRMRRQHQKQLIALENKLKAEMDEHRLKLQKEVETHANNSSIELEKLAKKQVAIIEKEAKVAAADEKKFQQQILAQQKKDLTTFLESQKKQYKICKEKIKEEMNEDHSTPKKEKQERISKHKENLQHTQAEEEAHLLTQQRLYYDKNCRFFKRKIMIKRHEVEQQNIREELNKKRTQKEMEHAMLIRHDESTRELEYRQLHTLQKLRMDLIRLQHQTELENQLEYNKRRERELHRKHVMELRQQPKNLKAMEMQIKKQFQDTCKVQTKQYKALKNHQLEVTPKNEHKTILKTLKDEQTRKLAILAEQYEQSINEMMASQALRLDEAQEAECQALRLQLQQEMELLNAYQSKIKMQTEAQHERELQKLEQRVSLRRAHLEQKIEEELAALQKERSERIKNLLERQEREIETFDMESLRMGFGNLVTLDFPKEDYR
# [6] = biological target: T4, Serine/threonine-protein kinase TBK1 (Homo sapiens) (UniProt Q9UHD2); details: at 1 µM
# T4 sequence (whole entry): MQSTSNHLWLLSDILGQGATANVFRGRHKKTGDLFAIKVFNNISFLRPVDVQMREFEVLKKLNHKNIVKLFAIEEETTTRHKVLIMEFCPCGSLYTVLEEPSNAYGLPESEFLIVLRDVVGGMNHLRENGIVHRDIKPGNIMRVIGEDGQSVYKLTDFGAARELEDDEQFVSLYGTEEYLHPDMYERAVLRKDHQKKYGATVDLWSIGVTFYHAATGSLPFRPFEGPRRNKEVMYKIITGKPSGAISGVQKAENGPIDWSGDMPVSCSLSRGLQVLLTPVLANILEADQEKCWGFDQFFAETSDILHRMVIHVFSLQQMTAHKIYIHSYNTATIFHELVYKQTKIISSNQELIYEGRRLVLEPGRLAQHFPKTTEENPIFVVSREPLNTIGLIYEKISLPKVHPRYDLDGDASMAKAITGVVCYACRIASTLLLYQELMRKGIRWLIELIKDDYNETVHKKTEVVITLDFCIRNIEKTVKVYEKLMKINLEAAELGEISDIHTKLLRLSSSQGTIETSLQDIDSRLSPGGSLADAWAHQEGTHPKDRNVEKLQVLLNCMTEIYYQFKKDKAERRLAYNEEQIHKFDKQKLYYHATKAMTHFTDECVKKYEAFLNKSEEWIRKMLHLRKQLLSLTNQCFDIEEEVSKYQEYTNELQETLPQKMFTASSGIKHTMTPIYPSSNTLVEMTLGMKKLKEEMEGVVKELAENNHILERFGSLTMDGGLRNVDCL
# [7] = biological target: T2, Serine/threonine-protein kinase TAO1 (Homo sapiens); details: at 1 µM
# [8] = biological target: T5, Serine/threonine-protein kinase TAO2 (Homo sapiens) (UniProt Q9UL54); details: at 10 µM
# T5 sequence (whole entry): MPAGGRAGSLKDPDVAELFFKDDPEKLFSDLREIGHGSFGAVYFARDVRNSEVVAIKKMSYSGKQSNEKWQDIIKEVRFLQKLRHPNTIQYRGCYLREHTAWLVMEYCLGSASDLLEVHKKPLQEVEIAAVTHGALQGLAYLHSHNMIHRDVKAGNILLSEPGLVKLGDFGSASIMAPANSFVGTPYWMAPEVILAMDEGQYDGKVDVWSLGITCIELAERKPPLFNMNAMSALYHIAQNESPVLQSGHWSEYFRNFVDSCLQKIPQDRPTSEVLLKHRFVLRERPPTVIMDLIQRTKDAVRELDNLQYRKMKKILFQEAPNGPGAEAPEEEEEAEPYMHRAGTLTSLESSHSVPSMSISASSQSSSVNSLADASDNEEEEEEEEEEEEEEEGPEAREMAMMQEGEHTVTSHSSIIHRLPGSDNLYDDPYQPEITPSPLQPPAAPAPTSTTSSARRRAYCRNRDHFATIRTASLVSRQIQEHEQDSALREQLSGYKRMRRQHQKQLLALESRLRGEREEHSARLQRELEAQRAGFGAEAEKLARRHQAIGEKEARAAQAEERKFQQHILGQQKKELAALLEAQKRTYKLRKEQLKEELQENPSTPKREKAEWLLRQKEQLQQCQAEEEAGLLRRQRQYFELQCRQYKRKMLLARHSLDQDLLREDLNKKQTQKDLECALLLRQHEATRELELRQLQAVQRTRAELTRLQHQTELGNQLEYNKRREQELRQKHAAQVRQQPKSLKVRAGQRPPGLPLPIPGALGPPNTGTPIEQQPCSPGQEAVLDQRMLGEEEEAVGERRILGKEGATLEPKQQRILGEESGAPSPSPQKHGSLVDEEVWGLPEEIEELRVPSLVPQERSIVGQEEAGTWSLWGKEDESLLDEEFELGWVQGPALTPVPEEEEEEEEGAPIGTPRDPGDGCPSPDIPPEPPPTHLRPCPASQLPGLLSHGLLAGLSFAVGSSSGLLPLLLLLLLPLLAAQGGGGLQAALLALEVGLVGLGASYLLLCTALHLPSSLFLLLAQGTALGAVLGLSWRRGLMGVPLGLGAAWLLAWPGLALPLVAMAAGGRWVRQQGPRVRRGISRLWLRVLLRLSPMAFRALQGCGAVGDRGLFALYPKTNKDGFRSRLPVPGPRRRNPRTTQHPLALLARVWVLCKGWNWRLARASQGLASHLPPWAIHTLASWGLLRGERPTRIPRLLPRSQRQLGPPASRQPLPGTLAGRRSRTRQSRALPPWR
# [9] = biological target: T3, Serine/threonine-protein kinase TAO3 (Homo sapiens); details: at 1 µM
# [10] = biological target: T5, Serine/threonine-protein kinase TAO2 (Homo sapiens); details: at 1 µM
Structure (SMILES),residual activity [1],residual activity [2],residual activity [3],residual activity [4],residual activity [5],residual activity [6],residual activity [7],residual activity [8],residual activity [9],residual activity [10]
O=C(c1ccccc1)c1ccc(N2CCOCC2)cc1O,93%,100%,95%,91%,92%,91%,–,–,–,–
O=C1Cc2c([nH]c3ccc(Br)cc23)-c2ccccc2N1,25%,81%,68%,28%,–,53%,76%,–,–,–
COc1ccc(Cl)cc1NC(=O)Nc1cc(C)nc2ccccc12,88%,98%,95%,–,83%,78%,–,85%,95%,–
O=C1Nc2ccc(Cl)cc2/C1=C/c1cc(Cl)c(O)c(Cl)c1,56%,83%,75%,35%,52%,59%,62%,58%,61%,72%
O=C1C(Cl)=C(N2C(=O)CCC2=O)C(=O)c2ccccc21,101%,94%,83%,94%,94%,68%,89%,–,101%,–
O=c1cc(N2CCOCC2)oc2c1ccc1ccccc12,94%,93%,90%,87%,95%,77%,102%,96%,98%,98%
Nc1ncnc2c1c(-c1ccc(Oc3ccccc3)cc1)cn2C1CCCC1,59%,–,81%,81%,77%,61%,94%,77%,92%,–
CC(C)[C@H](CO)Nc1nc(Nc2cc(N)cc(Cl)c2)c2ncn(C(C)C)c2n1,73%,85%,30%,52%,54%,97%,92%,73%,93%,88%
COc1cc2nccc(Oc3ccc(NC(=S)NC(=O)c4ccccc4C)cc3)c2cc1OC,65%,87%,87%,71%,67%,57%,91%,75%,78%,89%
O=C1NC(=O)C(c2cn(CCCO)c3ncccc23)=C1c1cnccn1,96%,94%,81%,69%,77%,92%,86%,–,83%,–
O=C(Nc1nc2ccccc2n1CCN1CCOCC1)c1cccc([N+](=O)[O-])c1,84%,78%,74%,–,–,73%,–,–,–,–
O=C(O)/C=C/c1cc(Br)c(Br)c(Br)c1Br,84%,107%,95%,29%,26%,69%,77%,68%,81%,84%
CSc1nc(-c2ccc(F)cc2)c(-c2ccnc(NC(C)c3ccccc3)c2)[nH]1 (stereo not given),75%,101%,93%,83%,91%,102%,102%,83%,–,–
COc1ccc2c(c1)c(C1=C(c3c[nH]c4ccccc34)C(=O)NC1=O)cn2CCCN(C)C,69%,82%,53%,33%,37%,59%,–,28%,82%,–
CCCC(=O)Oc1ccc2[nH]c(C(=O)c3cc4ccccc4[nH]3)cc2c1,101%,83%,87%,81%,86%,63%,91%,83%,89%,104%
O=C1NC(=O)C(c2cn(CCCn3ccnc3)c3ccccc23)=C1Nc1ccccc1,67%,–,66%,37%,19%,22%,–,–,63%,–
Nc1nc(Nc2ccc(S(N)(=O)=O)cc2)nn1C(=O)c1c(F)cccc1F,11%,82%,34%,4%,4%,72%,15%,2%,18%,6%
CCCCc1c(-c2ccc(OC)cc2)[nH]c2nccnc12,39%,–,86%,48%,90%,61%,48%,82%,81%,64%
CC(C)(C)n1nc(Cc2cccc3ccccc23)c2c(N)ncnc21,71%,86%,78%,50%,41%,78%,87%,42%,92%,90%
O=c1cc(N2CCNCC2)oc2c(-c3ccccc3)cccc12,92%,95%,83%,85%,92%,72%,–,96%,98%,105%
CC(C)c1nn(-c2c(Cl)cccc2Cl)c2nc(Cc3ccc(OCCO)cc3)[nH]c(=O)c12,96%,97%,63%,13%,9%,82%,61%,22%,55%,84%
COc1ccc(-c2cnc3c(-c4ccsc4)cnn3c2)cc1,95%,99%,97%,97%,–,97%,97%,–,–,–
Nc1ncnc2c1cnn2-c1ccccc1,92%,89%,88%,80%,87%,–,94%,–,100%,–
CCCCc1c(-c2ccc(O)cc2)[nH]c2nccnc12,66%,90%,89%,7%,68%,70%,36%,30%,62%,35%
